Pf growth 96h – inhibits malaria parasite growth, 96 h; P. falciparum luciferase reporter growth, 96 h; Potency, µM (doses to about 28.7 µM), inactives show at the highest dose activity change, negative = inhibition, usual class: inhibitors; actives 6.9% (n = 320,000); AID 504834; note: % is set by controls: 0 for no effect and ±100 for the full control effect
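P. falciparum expressing integrated firefly luciferase, in erythrocytes at 2% hematocrit, 0.05% parasitemia, incubated with compounds 96 h at 37 C, 5% CO2. Growth inhibition read as loss of luminescence; two-generation exposure targets delayed-death apicoplast inhibitors.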
NS1 function inh – inhibitors of influenza NS1 protein function | actives 0.4% (n = 270,000) | Potency, µM (top dose mostly 46.1 µM), for inactives: at the highest dose activity, positive = more growth; calls by dose curve; note: actives are rising curves; nearly all actives have a fitted effect of over 50% in size
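Growth recovery, yeast-based: influenza A NS1 expressed in S. cerevisiae causes slow growth, and suppressors are detected by OD600. The parent strain without NS1 is used as positive control.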
AMA1-RON2 inh – AMA1-RON2 (P. falciparum) interaction inhibition. AlphaScreen AMA1-biotinylated RON2 peptide binding. Potency, µM (titrated, usually from 58.2 µM), without a hit: top-dose activity change, negative = inhibition, most hits filed as inhibitors. actives 0.2% (n = 360,000);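 note: 0% = vehicle wells and -100% = peptide control; nearly all actives have a fitted effect of over 45% in size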
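AMA1 (3D7) with his tag at 25 nM final met compounds first, then biotinylated RON2 peptide at 25 nM; detection used donor plus acceptor beads, 10 µg/mL apiece, read by AlphaScreen after 30 min at room temperature.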
Pf growth 48h – inhibits P. falciparum growth in the first generation, 48 h; Potency, µM (series often up to 28.7 µM), without a hit: at the top dose activity change, negative = inhibition, most hits filed as inhibitors; actives 5.9% (n = 310,000); P. falciparum luciferase growth in erythrocytes, 48 h; AID 504832; note: % is set by controls: 0 for no effect and ±100 for the full control effect
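Growth was read as firefly luciferase luminescence after a 48 h, 37 C, 5% CO2 exposure of compounds to reporter-bearing P. falciparum cultures (0.1% parasitemia, 2% hematocrit final) in Albumax-supplemented RPMI 1640.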
Sm TGR inh – inhibitors of Schistosoma mansoni thioredoxin glutathione reductase; actives 3% (n = 360,000); Potency, µM (titrated, usually from 114 µM), for the others: at the highest dose activity change, negative = inhibition, hits mostly inhibitors; Q962Y6; purified TGR, DTNB reduction, TNB absorbance 405 nm; note: % is set by controls: 0 for no effect and ±100 for the full control effect; nearly all actives have a fitted effect of over 60% in size
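First, TGR (20 nM dispensed) and NADPH were mixed with compound. Second, a 15 min room-temperature incubation followed. Third, further NADPH and then DTNB were added to start the reaction. Finally, TNB absorbance was monitored kinetically.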
* hit, by the source's call; ? = inconclusive; / = no result given; [ ] = remark or other dose. Only some compounds are listed: those with a hit (about 11% of all), similar ones and a draw of the others. Unless noted, calls come from the whole dose curve; as a rule, active = well fitted curve in the direction sought with a large enough effect; inconclusive = small, poorly fitted or top-dose-only effect, or another doubt; inactive = no such curve, though single readings can be large; an effect the other way counts as inactive or inconclusive. Potency is the fitted concentration of half-maximal effect.

SMILES	Pf growth 96h	NS1 function inh	AMA1-RON2 inh	Pf growth 48h	Sm TGR inh
COc1cccc(NC(=O)CN(C)CC(=O)Nc2ccc3c(c2)OCO3)c1	/	/	17%	/	/
COc1ccc(CCNC(=O)c2nonc2N)cc1OC	4.1µM*	0%	2%	-1%	-1%
CSCCC(NC(=O)COc1ccccc1)C(=O)N1CC(C)OC(C)C1 (stereo unspecified)	-3%	/	9%	-7%	-3%
COc1cc(OC)c(OC)cc1CN1CCc2nc(N3CCN(c4ccccc4F)CC3)ncc2C1	/	/	/	/	-5%
CCOC(=O)N1CCC2(CC1)C(C#N)=C(N)OC1=C2C(=O)CC(C)C1 (stereo unspecified)	6.6µM*	0%	6%	-11%	-32%
C[C@H]1C[C@@H]2[C@@H]([C@@H](O)C[C@@]3(C)[C@H]2CC[C@]3(O)C(=O)CO)[C@@]2(C)C=CC(=O)C=C12	?	/	/	-16%[12.8 µM]	/
COc1ccc2nc(N=Nc3c(O)ccc4ccccc34)sc2c1	8%	6%	/	12%	-4%
CCCS(=O)(=O)c1c(S(=O)(=O)CCC)c2c(C)cccn2c1C(=O)OC	6%	-2%	-6%	-2%	10µM*
Cc1[nH]c2ccccc2c1/C=C/c1cc[n+](C)cc1	0.15µM*	-1%	-10%	0.41µM*	0%
CS(=O)(=O)c1ccc(Cl)c(NC(=O)C2CCCCN2S(=O)(=O)c2ccccc2)c1 (stereo unspecified)	?	/	2%	?	0%
CCN1C(=O)[C@H]2[C@@H](c3ccc(C)cc3)N3C(=O)N(c4ccc(OC)cc4)C(=O)[C@@]3(Cc3ccc(Cl)cc3)[C@H]2C1=O	?	30%	4%	-29%	25%
O=C(Nc1ccccc1)c1cccc(N2C(=O)C3C4CC(C(Br)C4Br)C3C2=O)c1 (stereo unspecified)	?	-19%	-4%	1.5µM*	-16%
COc1ccc(NC(=O)C2(C)CCN2Cc2ccc(C(C)C)cc2)cc1OC (stereo unspecified)	/	/	-21%	/	/
COc1cc(/C=C/c2cccc[n+]2C)ccc1OCC(=O)Nc1cccc(Cl)c1	-8%	-4%	-10%	0.93µM*	-13%
C=C(C)CN1C(=O)C2(OCCO2)c2ccccc21	-10%	-1%	2%	-3%	-8%
CC(NC(=O)c1cc(S(=O)(=O)N(C)C)ccc1N1CCCC1)C1CC2CCC1C2 (stereo unspecified)	?	/	2%	?	3%
COc1ccc2ccccc2c1CNCCc1ccccc1	4%	-15%	2%	10µM*	-39%
COc1ccc(CN2C(=O)c3cccnc3C2Nc2ccc(OC)c(Cl)c2)cc1 (stereo unspecified)	/	-1%	-18%	19%	-15%
Cn1c(=S)[nH]c2c(c1=O)C(C)(C)Cc1ccccc1-2	3.3µM*	/	80%	48%	-1%
CCOC(=O)C1C(c2ccccc2)C(C(=O)OCC)C1c1ccccc1 (stereo unspecified)	?	5%	5%	?	2%
COc1ccc([C@]23Cc4cc(OC)c(OC)cc4C(O2)C2=C(CCCC2=O)O3)cc1	?	2%	/	?	3.5µM*
COc1ccc(NC(=O)c2cc3ccc4c5ccccc5[nH]c4c3cc2O)cc1	5.9µM*	1%	?	?	0%
Fc1ccc2c(c1)nnn2C1CCN(Cc2c(Cl)cccc2Cl)CC1	10µM*	1%	2%	10µM*	0%
COc1cc(C(=O)OCC(=O)N2CCCCC2C)cc(NC(=O)c2cccs2)c1OC (stereo unspecified)	?	/	24%	0.12µM*	6%
Cc1cc(C)n(CCC(=O)N/N=C/c2ccc(Cl)c([N+](=O)[O-])c2)n1	5%	-4%	-2%	-3%	1%
SMILES	Pf growth 96h	NS1 function inh	AMA1-RON2 inh	Pf growth 48h	Sm TGR inh
COc1ccc(CC(=O)Nc2ccc(S(=O)(=O)N3CCOCC3)cc2)cc1	?	/	1%	?	2%
O=C(NC(C(=O)N/N=C/c1c2ccccc2cc2ccccc12)c1n[nH]c(=O)c2ccccc12)c1ccccc1 (stereo unspecified)	13µM*	20%	-2%	12µM*	-6%
COc1ccc(C(=O)NCC(C)(c2ccccc2)c2ccccc2)cc1S(=O)(=O)N1CCOCC1	/	/	13%[11.6 µM]	/	/
CC(C)(C)OC(=O)NCCCCCNC(=O)c1ncn(Cc2ccccc2)c1C(=O)NCCCCCNC(=O)OC(C)(C)C	/	/	-5%	/	/
CCOc1ccccc1N(CC(=O)NC1CCCCC1)S(=O)(=O)c1ccc(C)cc1	24%	-22%	-2%	12µM*	29%
COc1ccc(CC(=O)NNC(=O)c2ccncc2)cc1	-10%	/	-4%	6%	14%
O=C(c1cccc(C(F)(F)F)c1)C1CCCN(Cc2ccccc2O)C1 (stereo unspecified)	8.3µM*	-5%	4%	?	0%
C/C(=N\NS(=O)(=O)c1ccccc1)c1cc(Cl)cc(Cl)c1O	19%	/	-12%	-7%	-6%
Cc1ccc(C)c(N2CCN(C(=O)c3ccc(NC4=NC5CS(=O)(=O)CC5S4)cc3)CC2)c1 (stereo unspecified)	10µM*	18%	29%	-1%	1%
CC(=O)c1cccc(NC(=O)c2ccc3c(c2)c(C)c(C)n3Cc2ccc(Cl)cc2)c1	/	/	/	/	11%
CCCC(=O)NCC(c1ccc2c(c1)OCO2)N1CCN(c2ccc(F)cc2)CC1 (stereo unspecified)	/	/	/	/	-2%
O=C(CSc1nc2ccccc2n1Cc1cccc(F)c1)NCc1ccccc1	/	/	/	/	4%
CCCCCCCCCCCCCCCC[n+]1ccc(C(N)=O)cc1	11%	-6%	17%	?	4%
Cc1cccnc1Sc1c([N+](=O)[O-])ncn1C	0%[5.75 µM]	2%	-7%	-3%	0%
N#C/C(=C/c1ccc(Br)o1)C(N)=S	12µM*	?	/	?	3.5µM*
CCNC(=O)NC(=O)CSc1ccc(S(=O)(=O)N(C)C2CCCCC2)cn1	9.3µM*	/	5%[11.6 µM]	12µM*	-5%
